Experimental data published in PubChem BioAssay (NCI).
The panel holds about 83,000 compounds, 20% with a hit somewhere; the sample as a whole holds those more often.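 Method: cells in 96-well plates; compound added at one concentration; 48 h incubation; percent growth measured; values under 10 scored active.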 A number with no mark means an inactive call. Active and inactive are the calls of the source.

Legend:
Assay in all cases: NCI-60 one-dose screen, 48 h (100 = growth as untreated, 0 = no growth, -100 = all killed)
[1] = test system: MDA-MB-435 melanoma; settings: 10 µM unless noted
[2] = test system: SW-620 colon; settings: 10 µM unless noted
[3] = test system: MCF7 breast; settings: 10 µM
[4] = test system: HCT-116 colon; settings: 10 µM unless noted
[5] = test system: HCC-2998 colon; settings: 10 µM unless noted
[6] = test system: KM12 colon; settings: 10 µM unless noted

Compound	growth [1]	growth [2]	growth [3]	growth [4]	growth [5]	growth [6]
CCN1C(=O)N(CC)C2Nn3c(s/c(=C\c4ccccc4F)c3=O)=NC21 (stereo not drawn)	-19.9% (active)	38.4%	33.1%	17.5%	36.1%	28.5%
COc1ccc(-c2nnc(COc3ccc(C(=O)/C=C/c4ccco4)cc3)o2)cc1	10.9%	31%	19.6%	-10.2% (active)	98.2%	18.2%
O=C1c2ccccc2C(=O)c2c1ccc1[nH]c(CCl)nc21	28.6%	-23.7% (active)	6.47% (active)	-6.49% (active)	65.5%	22.9%
O=c1oc2ccc(-c3ccc(F)cc3F)cc2c(=O)n1-c1ccc(Cl)c(C(F)(F)F)c1	7.88% (active)	14.6%	7.27% (active)	6.47% (active)	25.6%	3.84% (active)
CCOC(=O)c1cc2c(n1Cc1ccccc1)-c1oncc1CCC2	-7.87% (active)	43%	45.8%	64.7%	87.5%	56.1%
O=c1oc2ccc(-c3ccc(F)cc3F)cc2c(=O)n1-c1cccc(C(F)(F)F)c1	5.25% (active)	12.6%	3.59% (active)	8.28% (active)	22.9%	3.37% (active)
C#CCn1cc(C=C2C(=O)N(C)C(=O)N(C)C2=O)c2cc(Cl)ccc21	103%	99.5%	100%	109%	112%	104%
O=C(CCN1C(=O)c2ccccc2C1=O)Nc1ccc(Cl)cc1	68.9%	103%	72.4%	61.4%	75.2%	75%
O=C(CN1C(=O)/C(=C\c2ccc(Cl)cc2)SC1=S)Nc1ncc(Cc2ccc(Cl)cc2)s1	110%	105%	94.8%	107%	106%	101%
O=C(c1ccccc1)N(C(=S)NCCc1ccc(Cl)cc1)c1ccccc1	84%	76.9%	38.6%	62.2%	101%	52.3%
COc1c(B(O)O)cccc1-c1nc2ccc3[nH]ncc3c2c2c1C1CCC2C1 (stereo not drawn)	65.8%	34.3%	61.8%	20.5%	110%	25.3%
O=c1c2cc(F)ccc2sc2c(NCCCNCCO)nc3ccc(Cl)cc3c12	40.1%	-38.8% (active)	31%	-18.5% (active)	60.7%	44%
O=C(Nc1ccc(Cl)cc1)N1CCN(c2ccc3nncn3n2)CC1	-81.4% (active)	-88% (active)	-53.4% (active)	-83.4% (active)	-33.6% (active)	-40.8% (active)
O=C(CCc1nnc2sc(Cc3ccccc3Cl)nn12)c1nc2ncccc2[nH]1	102%	88.4%	80%	84%	87.7%	97.1%
O=c1oc2ccc(F)cc2c(=O)n1-c1ccc(F)cc1F	11.7%	31.7%	24.8%	24.4%	22.8%	12.6%
O=c1oc2ccc(Cl)cc2c(=O)n1-c1ccc(Cl)cc1F	-5.48% (active)	9.15% (active)	0.727% (active)	2.58% (active)	10.7%	-9.11% (active)
O=c1oc2ccc(Cl)cc2c(=O)n1-c1ccc(F)cc1F	3.09% (active)	15.6%	5.09% (active)	7.6% (active)	34%	5.64% (active)
COc1ccc(S(=O)(=O)N(Cc2ccc3c(n2)C=CC(C)(C)O3)C2CCC2)cc1OC	-34.7% (active)	3.81% (active)	2.14% (active)	-5.68% (active)	-1.63% (active)	-1.42% (active)
Cn1c(=O)n(C)c2cc(CNCCNc3ccnc4cc(Cl)ccc34)ccc21	38.7%	23.1%	74.2%	28.1%	27.4%	54.5%
Cc1ccc(NCCNCC(O)CO)c2c(=O)c3ccccc3sc12 (stereo not drawn)	-26% (active)	-78.7% (active)	-53.6% (active)	-66.1% (active)	-75.1% (active)	15.4%
O=c1oc2ccc(I)cc2c(=O)n1-c1ccc(Cl)cc1F	1.42% (active)	11.7%	2.84% (active)	7.44% (active)	16.9%	1.77% (active)
O=C(Nc1ccc(I)cc1F)c1cc(F)ccc1O	-5.16% (active)	7.82% (active)	0.117% (active)	-6.74% (active)	8.95% (active)	-11.4% (active)

Compound	growth [1]	growth [2]	growth [3]	growth [4]	growth [5]	growth [6]
O=c1oc2ccc(F)cc2c(=O)n1-c1ccc(I)cc1F	-1.4% (active)	11%	1.73% (active)	7.36% (active)	14.6%	-0.975% (active)
O=C(Nc1ccc(I)cc1F)c1cc(Br)ccc1O	-3.54% (active)	7.36% (active)	2.45% (active)	-8.63% (active)	14.6%	-7% (active)
O=c1oc2ccc(Cl)cc2c(=O)n1-c1cc(C(F)(F)F)cc(C(F)(F)F)c1	-4.47% (active)	6.78% (active)	2.18% (active)	-12.7% (active)	5.83% (active)	-31.5% (active)
O=C(CN1C=NC2C(N3CCOCC3)=NC=NC21)c1ccc(Br)cc1 (stereo not drawn)	101%	100%	99.1%	103%	111%	107%
CC[C@]1(O)C[C@@H]2CN(CCc3c([nH]c4ccccc34)[C@@](C(=O)OC)(c3cc4c(cc3OC)N(C)[C@H]3[C@@](O)(C(=O)OC)[C@H](OC(C)=O)[C@]5(CC)C=CCN6CC[C@]43[C@@H]65)C2)C1	-38% (active)	22.7%	10.6%	7.92% (active)	0.153% (active)	8.64% (active)
COC(=O)c1c2c(c(C)[n+]([O-])c1C)C(=O)C(NCc1ccc(F)c(F)c1)=CC2=O	-88.4% (active)	3.6% (active)	-43.3% (active)	1.74% (active)	9.25% (active)	10.4%
CC(C)C[C@H](C(=O)N[C@@H](C)C(N)=O)N1CC=CCN(O)S1(=O)=O	119% [5 µM]	103% [5 µM]		109% [5 µM]	110% [5 µM]	109% [5 µM]
CNCCNc1nc2ccccc2c2c(=O)c3cc(OC)ccc3sc12	-86.1% (active)	-78.3% (active)	-56.9% (active)	-82.3% (active)	-68.7% (active)	-75.7% (active)
COc1cccc(-c2nn(C)c3sc(C(=O)NCCN4CCN(c5ccccc5F)CC4)cc23)c1	-55.7% (active)	74.6%	15.1%	33.5%	-41.1% (active)	54.2%
O=C(Nc1ccc(F)cc1F)c1cc(I)ccc1O	5.35% (active)	14.5%	5.52% (active)	6.45% (active)	24.4%	6.2% (active)
O=C(N=Nc1c(O)[nH]c2ccccc12)c1oc2ccccc2c1CN1CCN(c2ccccc2)CC1	26.3%	0.43% (active)	-22.7% (active)	-53.1% (active)		23.1%
O=C(Nc1ccc(Cl)cc1F)c1cc(I)ccc1O	18.5%	27.4%	47%	21.2%	81.6%	62%
O=C1c2cc(I)ccc2Oc2cc([N+](=O)[O-])ccc2N1c1ccc(Cl)cc1F	60.4%	82.5%	80.7%	67.8%	102%	81.2%
Cc1nc(Nc2cn[nH]c2C(=O)Nc2ccc(CN3CCN(C)CC3)cc2)c2ccsc2n1	87.1%	114%	59.9%	52.4%	95.3%	27.4%
O=C(c1ccccc1)N(CCc1ccc(Cl)cc1)C(=S)N(C(=O)c1ccccc1)c1ccccc1	96.8%	80.3%	35.7%	69.6%	105%	56.5%
O=C(/C=C/c1cccc(Cl)c1)OCc1ccc2cc1OCC#C/C=C\C#CCO2	106%	108%		89%	107%	104%
COc1ccc(/C=C/C(=O)c2c(C)nc3ccccc3c2/C=C/c2ccccc2)cc1O	1.85% (active)	19.4%	18.2%	12%	82.4%	35.6%
O=C(Nc1ccc(Br)cc1F)c1cc(I)ccc1O	4.78% (active)	14.1%	5.42% (active)	5.43% (active)	27.4%	6.15% (active)
O=C1c2cc(Cl)ccc2Oc2cc([N+](=O)[O-])ccc2N1c1ccc(F)cc1F	93.4%	85.9%	86.6%	79.7%	115%	94.6%
Cc1ccc(NC2=CC(=O)C(=O)c3ccccc32)c(C)c1	-77% (active)	34.9%		-6.25% (active)	29.1%	46.4%
O=S(=O)(c1ccc(NC(=S)NC23CC4CC(CC(C4)C2)C3)cc1)N1CCCCC1	96%	55.8%	94.2%	50.5%		24.7%
O=C(/C=C/c1ccc(C(F)(F)F)cc1)c1ccc(Nc2nc(NCCO)nc(N3CCOCC3)n2)cc1	22.1%	-6.72% (active)	3.91% (active)	-28.3% (active)	63.9%	-32.2% (active)

Compound	growth [1]	growth [2]	growth [3]	growth [4]	growth [5]	growth [6]
COc1ccc(C2C3=C(COC3=O)N(CCO)c3cc4c(cc32)OCCO4)cc1 (stereo not drawn)	1.1% (active)	55.2%		77.2%	76.5%	49%
Nc1cccc(Nc2cc(S(=O)(=O)O)c(N)c3c2C(=O)c2ccccc2C3=O)c1	109%	104%		108%	120%	105%
O=C(Nc1ccc(Cl)cc1F)c1cc(Br)ccc1O	0.322% (active)	11.4%	4% (active)	5.79% (active)	16.7%	0.131% (active)
O=C(CCc1nnc2sc(-c3ccc(Cl)cc3Cl)nn12)c1nc2ncccc2[nH]1	-31.2% (active)	-30.4% (active)	6.03% (active)	-73.6% (active)		-52.2% (active)
CC(C)c1ccc(S(=O)(=O)NC(=O)NC2CCCC2)cc1	100%	97.9%	93.2%	97.5%	108%	103%
COc1ccc(Br)c(/C=C2\SC(=Nc3ccc(O)cc3)NC2=O)c1	87.2%	104%	70.4%	98.7%	109%	84.2%
Nc1ccc(-c2nn3c(CCC(=O)c4nc5ncccc5[nH]4)nnc3s2)c(O)c1	97.2%	90.1%	84.7%	86.7%	69.4%	98.5%
CC(=S)NC(=O)C(=O)/C=C1/NC(=O)C(=O)S1	106%	106%	104%	114%	108%	107%
O=C(Nc1ccc(Br)cc1F)c1cc(F)ccc1O	-1.29% (active)	10.2%	3.43% (active)	2.34% (active)	17.8%	0.627% (active)
COc1cc(NC(=O)CCSc2nc3ccccc3c(=O)n2Cc2ccccc2)cc(OC)c1OC	89.9%	93.6%	84.1%	83.7%	99.6%	87.1%
CC/C=C\C[C@H](O)C/C=C1/C(=O)C=C[C@@H]1C/C=C\CCCC(=O)OCCS(=O)(=O)c1ccccc1	28.3%	33.2%	18.9%	-23% (active)		25.6%
Cc1c(-c2csc(-n3nc(C(F)(F)F)cc3C(F)(F)F)n2)no[n+]1[O-]	99.2%	104%	85.1%	93.1%	112%	104%
CC(C)[C@H](NC(=O)Cn1cc(C(=O)O)nn1)C(=O)O	98.8%	108%	97.1%	102%		103%
COC(=O)/C(CCC=C(C)C)=C1\[C@@H](OC(C)=O)C[C@@]2(C)[C@H]1C[C@@H](O)[C@H]1[C@@]3(C)CC[C@H](NCCCNCCCCNCCCN)[C@@H](C)[C@@H]3CC[C@@]12C	8.03% (active)	55.8%	95.6%	47.1%	52.1%	21.7%
Cc1ccc2nc(NC(=O)CSC(=S)N3CCN(c4ccccc4)CC3)sc2c1	111%	109%	95%	95%		95.1%
CCN1CCN(c2cc(C)c3cc(NC(=O)c4ccc(OC)c(OC)c4)ccc3n2)CC1	-42% (active)	16.7%	17.9%	26.3%	81.9%	26.2%
O=C(Nc1ccc(F)cc1F)c1cc(Br)ccc1O	0.167% (active)	13.1%	-1.09% (active)	1.66% (active)	13.5%	-0.56% (active)
O=C(Nc1ccc(F)cc1F)c1cc(Cl)ccc1O	4.56% (active)	14.5%	3.22% (active)	8.39% (active)	23.1%	5.33% (active)
COc1ccc(-n2c(C(O)c3ccccc3)n[nH]c2=S)cc1 (stereo not drawn)		105%	93.7%	96.3%	106%	101%
O=C(Nc1ccc(I)cc1F)c1cc(Cl)ccc1O	-2.93% (active)	8.71% (active)	1.52% (active)	-29.5% (active)	17.6%	-10.9% (active)
COc1ccc(/C(C#N)=C/c2nc3c(N4CCOCC4)nc(Cl)nc3n2C)cc1OC	-64.5% (active)	-53.7% (active)	6.49% (active)	-73.2% (active)	2.12% (active)	-0.417% (active)
